According to PubChem BioAssay (NCI):
This is part of a sample that, as a whole, favours compounds with a hit. Of some 83,000 tested, about 20% had one in any assay.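 How to read the values: 0–100, growth inhibition (40 = 60% inhibited); 0, no net growth; -100 to 0, cell death (-40 = 40% of starting cells died; -100 = all dead).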 Unmarked numbers belong to inactive results. Activity calls are given as the source filed them. Rule for the calls: active = growth percent below 10; inactive = the rest.

Tests used:
Test in all cases: NCI-60 one-dose screen, 48 h (100 = growth as untreated, 0 = no growth, -100 = all killed)
Settings in all cases: 10 µM
NCI-H23 lung = tested on: NCI-H23 lung
NCI-H226 lung = tested on: NCI-H226 lung
HOP-62 NSCLC = tested on: HOP-62 NSCLC
NCI-H460 lung = tested on: NCI-H460 lung
HOP-92 NSCLC = tested on: HOP-92 NSCLC
NCI-H522 lung = tested on: NCI-H522 lung
A549/ATCC NSCLC = tested on: A549/ATCC NSCLC
786-0 renal = tested on: 786-0 renal
COLO 205 colon = tested on: COLO 205 colon

| Compound | growth (NCI-H23 lung) | growth (NCI-H226 lung) | growth (HOP-62 NSCLC) | growth (NCI-H460 lung) | growth (HOP-92 NSCLC) | growth (NCI-H522 lung) | growth (A549/ATCC NSCLC) | growth (786-0 renal) | growth (COLO 205 colon) |
| --- | --- | --- | --- | --- | --- | --- | --- | --- | --- |
| COc1ccc2c(c1)CC=C1[C@@H]2CC[C@]2(C)C(=O)/C(=N/O)C[C@@H]12 | 102% | 87.6% | 88.5% | 101% | 96.5% | 102% | 99.4% | 90.3% | 103% |
| O=C1c2ccccc2C(=O)c2c1ccc(C(Br)Br)c2[N+](=O)[O-] | 4.98% (active) | -1.88% (active) | 78.4% | 75.2% | 38.8% | 64.1% | 94.6% | 21.1% | 69.6% |
| Cc1nn(-c2ccc(-c3ccc(OC(F)(F)F)cc3)cc2)c2nc(Cc3ccccc3)nc(N)c12 | 64.9% | 42.5% | 45.9% | 3.39% (active) | 59% | 73.7% | 16.7% | 5.79% (active) | 65.2% |
| CC(C)(C)OC(=O)N1CCc2c(sc3ncnc(N/N=C/c4ccccc4Br)c23)C1 | 74% | 78% | 85.8% | 49.2% | 80.8% | 68.2% | 68.1% | 69.2% | 27.6% |
| CNC(=O)c1cn2c3c(c(N4CCN(C)CC4)c(F)cc3c1=O)OC[C@@H]2C | 96.3% | 93% | 94.5% | 103% | 98.5% | 90.4% | 95.7% | 96.2% | 110% |
| CC(C)c1ccc(C(C)C(=O)N(CC2=C(C(C)c3ccccn3)c3ccccc3C2)C(C)C)cc1 (configuration not stated) | 26.3% | 57.1% | 59.2% | 23.1% | 20.3% | 24.9% | 36% | 40.9% | 35.7% |
| NS(=O)(=O)Oc1ccc(-c2ccc3sccc3c2)cc1 | 94.2% | 88.1% | 104% | 103% | 104% | 87.1% | 98.3% | 106% | 114% |
| COc1cc(NC(=O)C2=C(N3CCOCC3)/C(=C/c3ccc(Cl)cc3)CC2)cc(OC)c1OC | 94.6% | 86.1% | 102% | 99.6% | 65.3% | 29.2% | 40.8% | 93.2% | 98.5% |
| COc1ccc(/C=C/c2nnc(/C=C/c3ccc(OC)c(OC)c3)o2)cc1OC | 25.4% | 63.5% | 35.3% | 15.6% | 20.4% | 9.91% (active) | 32% | 12.8% | 22% |
| NS(=O)(=O)c1ccc(N2N=C(c3ccccc3)CCC2=O)cc1 | 95.4% | 120% | 95.8% | 102% | 97.7% | 85.7% | 93.6% | 82.7% | 156% |
| N#CC1=C(N)Oc2cc(N)ccc2C1c1cccnc1 (configuration not stated) | 92.1% | 101% | 92.7% | 97.5% | 111% | 75% | 100% | 90.7% | 113% |
| COC(=O)C1(O)NC(=C(C#N)C#N)C(C#N)=C1C(=O)c1ccc(OC)c(OC)c1 (configuration not stated) | 103% | 93.6% | 96.1% | 100% | 90.3% | 90.3% | 91.9% | 101% | 120% |
| COc1ccc(-c2nc(-c3nc4ccc(C)cc4[nH]3)cc3c2[nH]c2ccccc23)cc1 | 39% | 63.9% | 55.3% | 32.8% | 33% | 14.7% | 28% | 69.9% | 46.9% |
| Cc1n[nH]c(C)c1N=Nc1cccc2c1C(=O)c1ccccc1C2=O | 84.7% | 87.4% | 96.9% | 96.5% | 92.6% | 86.7% | 105% | 101% | 104% |
| Cc1cc(CSc2ccccc2C(=O)N2CC=C(c3ccccc3)CC2)on1 | 89.4% | 88.4% | 92.2% | 100% | 93.4% | 75.3% | 94.6% | 94.5% | 107% |
| Cc1cc(CCNC=O)c(C)c2c1sc1ccccc12 | 86.6% | 77.2% | 86.2% | 104% | 91.2% | 101% | 82.9% | 106% | 124% |
| COc1cc(OC)c2c(=O)c(O)c(-c3ccccc3)oc2c1 | 79.8% | 69.3% | 67.7% | 53.5% | 52% | 72.5% | 77.3% | 70.8% | 104% |
| Clc1nc2ccc(Br)cc2cc1-c1nc2ccccc2[nH]1 | 90.6% | 98.5% | 81.3% | 73.2% | 71.3% | 53.1% | 17.2% | 91% | 107% |
| CC(=O)N[C@H](C(=O)N[C@@H](CCCNC(=N)N)C(=O)N[C@@H](CCCCN)C(=O)N[C@@H](CCCNC(=N)N)C(=O)NC(C(=O)N[C@@H](CC(C)C)C(=O)N[C@@H](CCCNC(=N)N)C(=O)N[C@@]1(C)CCC/C=C\CCC[C@@](C)(C(=O)N[C@@H](CCCNC(=N)N)C(=O)N[C@@H](CCC(=O)O)C(=O)N[C@@H](CC(C)C)C(=O)N[C@H](C(=O)N[C@@H](CCC(=O)O)C(N)=O)C(C)C)NC(=O)[C@H](CCC(N)=O)NC(=O)[C@H](CC(C)C)NC(=O)[C@H](CC(C)C)NC1=O)[C@@H](C)O)C(C)C (some centres not stated) | -34.6% (active) | 7.17% (active) | -43.1% (active) | -63.6% (active) | -76% (active) | 36.5% | 27.8% | -85.6% (active) | -53% (active) |
| O=C(N/N=C/c1ccc(Cl)cc1)c1ccc(Cc2n[nH]c(=O)c3cccnc23)cc1 | 90.6% | 96.1% | 97.3% | 109% | 95.2% | 89% | 103% | 101% | 104% |
| COc1ccc(/C=c2\sc3n(c2=O)C(c2cc(OC)c(OC)c(OC)c2)C=C(c2ccc(OC)c(OC)c2)N=3)cc1OC (configuration not stated) | 103% | 108% | 103% | 107% | 63.3% | 58.1% | 100% | 78.1% | 97.3% |
| CCCCN(CCCC)C(=O)[C@H](CC)[C@@H]1CC[C@@H](C)[C@@H]([C@H](C)[C@@H](O)[C@@H](C)C(=O)[C@H](CC)C2O[C@]3(C=CC(=O)[C@]4(CC[C@@](C)([C@H]5CC[C@](O)(CC)[C@H](C)O5)O4)O3)[C@H](C)C[C@@H]2C)O1 (some centres not stated) | 25.8% | 15.3% | 42.1% | 19.7% | -6.89% (active) | 13.2% | 30.3% | 47.7% | 21.3% |
| CCOC(=O)C(C)(c1ccccc1)c1ccccc1 | 106% | 100% | 95% | 106% | 98.6% | 94.8% | 92.9% | 119% | 120% |
| CC(CN(C)C)Oc1ccccc1NC1=C(Cl)C(=O)C(Nc2ccccc2OC(C)CN(C)C)=C(Cl)C1=O (configuration not stated) | -70.7% (active) | -94.4% (active) | -97.6% (active) | -4.55% (active) | -60.7% (active) | -73.4% (active) | 1.98% (active) | -71.5% (active) | -67.3% (active) |
| CC(C)(O)CCl | 109% | 96.7% | 107% | 102% | 114% |  | 98.4% | 114% | 126% |
| CN(C)c1nc(N)c2nccnc2n1 | 87.9% | 105% | 111% | 108% | 101% |  | 99.6% | 109% | 100% |
| COC1=CC(=O)OC(c2ccc(OC)cc2)C1 (configuration not stated) | 89.2% | 110% | 105% | 109% | 98.1% |  | 108% | 109% | 108% |
| CN(C)c1ccc(/C=N/NC(=O)c2ccccc2Nc2cccc(C(F)(F)F)c2)cc1 | 91.2% | 101% | 79.6% | 96.3% | 73% | 83.2% |  | 90.1% | 111% |
| CN(C)CCCOc1ccccc1NC1=C(Cl)C(=O)C(Nc2ccccc2OCCCN(C)C)=C(Cl)C1=O | -48.5% (active) | -81% (active) | -96.9% (active) | -20.6% (active) | -57.1% (active) | -67.2% (active) | -55.6% (active) | -95.4% (active) | -64.9% (active) |
